Outcome and AC50 data for 39 compounds are collected here from PubChem BioAssay (EPA / NIEHS).

“And” between values parts separate entries of the source, which are not always exact repeats. Identical values can stand only once. More than one record can exist for a structure, and the calls need not agree. The source made the active and inactive calls. How the source made its calls: active means hit-call score of the fitted dose curve at least 0.9, where 1 is the maximum; inactive means score below 0.9.

Read-out in this test: Tissue plasminogen activator (tPA), PLAT (gene 5327)
The test can be described thus: BSK_BE3C_tPA: BioMAP Diversity Plus: BE3C Assay for Tissue plasminogen activator (tPA) Biomarker Activity (AID 2283041). As to conditions: primary human bronchial epithelial cells; actives raise or lower the signal. The method, then: BSK_BE3C is a cell-based, multiplexed-readout assay that uses bronchial epithelial cell, a human lung primary cell, with measurements taken at 24 hours after chemical dosing in a 96-well plate.BSK_BE3C_tPA is an assay component measured in the BSK_BE3C assay. It measures tPA antibody related to regulation of gene expression using ELISA technology.Data from the assay component BSK_BE3C_tPA was analyzed into 1 assay endpoint. This assay endpoint, BSK_BE3C_tPA, was analyzed with bidirectional fitting relative to DMSO as the negative control and baseline of activity. Using a type of binding reporter, gain or loss-of-signal activity can be used to understand changes in the signaling as they relate to the gene PLAT. Furthermore, this assay endpoint can be referred to as a primary readout, because this assay has produced multiple assay endpoints where this one serves a signaling function. To generalize the intended target to other relatable targets, this assay endpoint is annotated to the protease intended target family, where the subfamily is serine protease.
The levels of cell surface (or secreted, indicated by the prefix "s") biomarker endpoints were measured by ELISA. Overt cytotoxicity to cells in confluent adherent cultures (all systems other than the BT system) was assessed by measuring total protein levels using sulforhodamine B (SRB) staining in parallel cultures at the time of biomarker measurements, indicated as SRB endpoints. For proliferation assays for adherent cell types, individual cell types are cultured at sub-confluence and relative cell numbers quantified by SRB staining at time points optimized for each system (48 h: 3C and CASM3C systems; 72 h: BT and HDF3CGF systems; 96 h: SAg system). SRB was performed by staining cells with 0.1% SRB after fixation with 10% TCA and reading wells at 560 nm.Viability and proliferation of PBMC (T cells) was quantified by Alamar Blue reduction for the SAg and BT systems. For PBMC viability (referred to as PBMC Cytotoxicity within the assay endpoint names), cells were plated (75,000/well in a 96-well plate) and then chemical samples added for 1 h before addition of activators, SEB and TSST-1 (20 ng/mL final concentration each). Cells were incubated for 90 h. Then, Alamar Blue (20 uL/well) (Invitrogen, Cat DAL1100) was added for 6 h, and the plates were read with a fluorescence microplate reader at 546/580 nm (excitation/emission). For PBMC proliferation, cells were plated and activated as above but incubated for only 16 h prior to addition of Alamar Blue. Plates were read after 6 h.
Take `CC1(C)CC(O)CC(C)(C)N1[O]`: the outcome was inactive. For `CC(C)c1cccc(C(C)C)c1N`, the outcome was inactive. For the compound `CCN1CN(CC)CN(CC)C1`, the outcome was inactive. As for `Oc1ccccc1Cc1ccccc1O`, the half-maximal activity concentration (AC50) (as a rule, the concentration giving half of the maximal activity seen) is 13.4 µM (active) and 10.2 µM (active). Consider `CCc1cccc(C)c1N(C(=O)CS(=O)(=O)O)C(C)COC` (stereo not given), for which the result was inactive. Same read-out and setting: the value for `c1ccc2c(c1)[nH]c1ccccc12` was “inactive”; that for `Cc1ccc([N+](=O)[O-])cc1N` was “inactive”; that for `Nc1ccc(C(=O)O)cc1` was “inactive”.

With `CC(CCC(=O)O)(c1ccc(O)cc1)c1ccc(O)cc1`, the outcome was inactive.

As for `CC(C)[N+](C)(CCOC(=O)C1c2ccccc2Oc2ccccc21)C(C)C`, the result was inactive.

For `O=C(Cl)c1c(Cl)c(Cl)c(C(=O)Cl)c(Cl)c1Cl`, the outcome was inactive. On the same count and under the same terms, the value for `C=CC(=O)OCCCCCCCC(C)C` was “inactive”. The same measure, in the same setting: as for `CCCCCC1=CCCC1=O`, the entry is “inactive”; as for `Clc1cc(Cl)c(Cl)c(Cl)c1Cl`, “inactive”.

Consider `CCCCCCCCCCCC(=O)N(C)CC(=O)O`, for which the result was inactive. Regarding `C=CC(=O)OCCCCCCOC(=O)C=C`, the outcome was inactive.

`C=C(C)C(=O)OCCCCCCCCCCCC`: the result was inactive. Turning to `CCNc1nc(NC(C)(C)C)nc(OC)n1`, the outcome was inactive.

With `CCCCCCC=O`, the outcome was inactive. Consider `CC1=CC=C(C(C)C)CC1`, for which the outcome was inactive. On the same count and under the same terms, the value for `Oc1ccc(/C=C/c2cc(O)cc(O)c2)cc1` was “inactive”. As to `CC/C=C\C/C=C\C/C=C\CCCCCCCC(=O)OC`, the AC50 was 9.51 µM (active). Still for that read-out and setting: the value for `CC=C(C)C=CC=C(C)C` was 3.97 µM (active); that for `c1ccc2sc(SSN3CCOCC3)nc2c1` was 12.5 µM (active). For the compound `O=C(O)C(F)(F)C(F)(F)C(F)(F)C(F)(F)C(=O)O`, the outcome was inactive. Still for that read-out and setting: as for `C=CC(=O)NCOCCCC`, the entry is “inactive”; as for `CC(C)C(=O)OCCc1ccccc1`, “inactive”; as for `CCOC(=O)/C=C\C(=O)OCC`, “inactive”. On to `COc1ccc(C(=O)/C(Br)=C\C(=O)O)cc1`, for which the outcome was inactive and the half-maximal activity concentration (AC50) is 4.45 µM (active).

As for `Oc1c(Cl)cc(Cl)c(Cl)c1Cl`, the result was inactive.

Consider `CCCCCCCCCCCC(C)=O`, for which the outcome was inactive. Same read-out and setting: the value for `Fc1ccc(Br)cc1` was “inactive”; that for `COc1ccc(C(=O)c2ccccc2)c(O)c1` was “inactive”. As to `O=C(Oc1ccccc1)c1ccccc1C(=O)Oc1ccccc1`, the result was inactive. Turning to `CCCCCCOC(=O)CCCCC(=O)OCCCCCC`, the result was inactive. With `C1CNCCN1`, the outcome was inactive.

Regarding `CC/C=C\CCOC(=O)c1ccccc1O`, the AC50 is 20 µM (active).

Take `CCOC(=O)C1=NOC(c2ccccc2)(c2ccccc2)C1`: the result was inactive. The same measure, in the same setting: the value for `C=CCCCCCCCCC=O` was “inactive”.
